# Source: ChEMBL document CHEMBL3988442, “University of Dundee, Small-Polar-MMV Screening Library” (2021)
# Hit rate of the full screen: of about 66,000 compounds, about 960 (1.5%) showed an effect of 50% or more. What follows is part of a selection rich in strong results, with near analogues and random picks from the rest.
# Test system: Trypanosoma brucei
# Test: Trypanosoma brucei 72 hour study
# Format: functional, organism-based
# Parameters: scale not given: in the data most compounds retested in dose-response had high values
smiles,measurement,setting,value
CC(C)c1nnc2ccc(N3CCCC(C(=O)Nc4nccs4)C3)nn12 (stereo not drawn),Percent Effect,"30 µM, 30.03 µM",-31.38%
Cc1cc(CN2CCC(CNS(=O)(=O)c3ccc(Br)s3)CC2)c(C)o1,Percent Effect,"30.3 µM, […]",55.92%
OC1(c2ccccc2F)CCN(Cc2ccccc2N2CCCC2)CC1,Percent Effect,"30.3 µM, […]",56.26%
Cc1occc1C(=O)NCC(=O)N(C)CCCOc1ccc(F)cc1,Percent Effect,"30 µM, 30.03 µM",95.62%
CNC(=O)[C@@H]1C[C@H]2CN(Cc3ccc(C)s3)C[C@H]2N1C(C)=O.O=C(O)C(F)(F)F.O=C(O)C(F)(F)F,Percent Effect,"30.3 µM, […]",-19.68%
CC(O)CN(C)c1cc(C(F)(F)F)nc(-c2cccnc2)n1 (stereo not drawn),Percent Effect,"30 µM, 30.03 µM",14.71%
COc1cc(CCC(=O)N2CCC(c3cc4ncc(C)nc4[nH]3)C2)on1 (stereo not drawn),Percent Effect,"30.3 µM, […]",31.83%
Cc1nc(-c2ccccc2)cc(C2CCNCC2)n1.Cl,Percent Effect,"30.3 µM, […]",-24.18%
Cc1nc[nH]c1CN1CCC2(CC1)CC(Nc1ncccn1)CO2.O=C(O)C(F)(F)F (stereo not drawn),Percent Effect,"30 µM, 30.03 µM",-22.29%
COc1cccc(-c2ccnc(C3CCNCC3)c2)c1,Percent Effect,"30.3 µM, […]",-11.36%
Cc1cccc(-c2cc(-c3c(C)nn(CCO)c3C)c(C#N)c(N)n2)c1,Percent Effect,"30.3 µM, […]",57.96%
FC1(F)CCN(Cc2ccccn2)CC12CCN(c1cnccn1)C2.O=C(O)C(F)(F)F.O=C(O)C(F)(F)F.O=C(O)C(F)(F)F (stereo not drawn),Percent Effect,"30.3 µM, […]",-80.37%
FC1(F)CCN(Cc2ccncc2)CC12CCN(c1cccnc1)C2.O=C(O)C(F)(F)F.O=C(O)C(F)(F)F.O=C(O)C(F)(F)F (stereo not drawn),Percent Effect,"30.3 µM, […]",-14.72%
CC(C)C(=O)N1CCCC2(C1)CN(c1nncs1)CCO2.O=C(O)C(F)(F)F (stereo not drawn),Percent Effect,"30.3 µM, […]",-91.97%
Cc1ccc(CN2CCC3(CC2)CC(CC(=O)NC(C)C)CO3)s1.O=C(O)C(F)(F)F (stereo not drawn),Percent Effect,"30.3 µM, […]",-52.98%
CCOc1ccc(C(=O)N2CCCC(c3nccn3C)C2)cc1OCC (stereo not drawn),Percent Effect,"30 µM, 30.03 µM",-33.07%
COc1ccc(CN2CCn3c(C(=O)N(C)C)cnc3C2)cc1.O=C(O)C(F)(F)F,Percent Effect,"30.3 µM, […]",-109.7%
CS(=O)(=O)N1CCC2(CC1)CN(CC1CCOC1)c1ccccc12.O=C(O)C(F)(F)F (stereo not drawn),Percent Effect,"30.3 µM, […]",18.78%
CCCS(=O)(=O)N1C[C@@H](c2ccccc2)[C@@]2(CCNC2=O)C1,Percent Effect,"30.3 µM, […]",-54.35%
O=C(NCc1ccco1)[C@@H]1CCO[C@@H]2CCN(CC3CC3)C[C@@H]21.O=C(O)C(F)(F)F,Percent Effect,"30 µM, 30.03 µM",-21.92%
CCc1csc(CNC2CCN(Cc3ccccc3)C2)n1 (stereo not drawn),Percent Effect,"30.3 µM, […]",-9.701%
Cc1nc(CN2CCCC(NCc3cnc(C(C)(C)C)s3)C2)no1 (stereo not drawn),Percent Effect,"30.3 µM, […]",-11.81%
Cc1nc(CN2CCCC(NCc3csc(C(C)(C)C)n3)C2)no1 (stereo not drawn),Percent Effect,"30.3 µM, […]",71.04%
same,Percent Effect,"10 mM, 10 mM as filed; unlikely as a test dose",-25.98%
Cc1nc(CN2CCCC(NCc3ccsc3)C2)no1 (stereo not drawn),Percent Effect,"30 µM, 30.03 µM",-22.48%
Cc1nc(CNC2CCN(Cc3ccccc3)C2)sc1C (stereo not drawn),Percent Effect,"30.3 µM, […]",100.1%
Cc1nc(CN2CCCC(NCc3cccc4ccccc34)C2)no1 (stereo not drawn),Percent Effect,"30.3 µM, […]",-31.57%
same,Percent Effect,"10 mM, 10 mM as filed; unlikely as a test dose",-42.23%
Cc1nc(CN2CCCC(NCc3ccc(Cl)s3)C2)no1 (stereo not drawn),Percent Effect,"30.3 µM, […]",-4.21%
same,Percent Effect,"10 mM, 10 mM as filed; unlikely as a test dose",-21.78%
Cc1nc(CN2CCCC(NCc3nc4ccccc4s3)C2)no1 (stereo not drawn),Percent Effect,"30.3 µM, […]",74.19%
same,Percent Effect,"10 mM, 10 mM as filed; unlikely as a test dose",66.41%
Cc1nc(CCNC2CCN(Cc3ccccc3)C2)sc1C (stereo not drawn),Percent Effect,"30.3 µM, […]",-17.04%
Nc1cc(N2CCCC(CO)(Cc3ccccc3F)C2)nc(N)n1 (stereo not drawn),Percent Effect,"30 µM, 30.03 µM",15.39%
CCn1nc2c(cc1=O)CN(Cc1coc(-c3ccccc3)n1)CC2,Percent Effect,"30.3 µM, […]",3.49%
CCOCC(=O)N1CCC2(CC1)COCCN2CCN(C)C.O=C(O)C(F)(F)F.O=C(O)C(F)(F)F,Percent Effect,"30.3 µM, […]",-7.88%
CCCNC(c1ccc(F)cc1)c1cccnc1.Cl.Cl (stereo not drawn),Percent Effect,"30 µM, 30.03 µM",-17.83%
CN(C)C(=O)c1ccc(C2CCCNC2)nc1.Cl.Cl (stereo not drawn),Percent Effect,"30.3 µM, […]",-34.47%
Cl.c1nc(CCC2CCCN2)cc(N2CCCCCC2)n1 (stereo not drawn),Percent Effect,"30.3 µM, […]",-0.6472%
COc1ncccc1NC(=O)NCC1CCS(=O)(=O)C1 (stereo not drawn),Percent Effect,"30 µM, 30.03 µM",51.37%
CCN1CCC(CNC(=O)Nc2cccnc2OC)CC1,Percent Effect,"30.3 µM, […]",3.244%
COc1ncccc1NC(=O)NCC1CC1,Percent Effect,"30.3 µM, […]",14.51%
CCOc1ccc(C(=O)N2CCCC(n3nc(C)nc3C)C2)cc1 (stereo not drawn),Percent Effect,10 µM,-77.91%
Cc1nnc(N2CCCC3(CN(c4ccccn4)CCO3)C2)o1.O=C(O)C(F)(F)F (stereo not drawn),Percent Effect,"30.3 µM, […]",1.863%
Cc1cc(NCc2cc(C)oc2C(F)(F)F)n2nc(C)cc2n1,Percent Effect,"30 µM, 30.03 µM",27.35%
COc1ccccc1C1(CNc2ccc(C(=O)N(C)C)cn2)CC1,Percent Effect,"30 µM, 30.03 µM",-17.01%
COc1ccccc1C1(CNc2ccnc(C(=O)N(C)C)c2)CC1,Percent Effect,"30 µM, 30.03 µM",98.99%
COc1ccccc1C1(CNc2cc(C(=O)N(C)C)ccn2)CC1,Percent Effect,"30 µM, 30.03 µM",-21.75%
